# According to the supplement of paper PMC4466140:
# Columns and labels:
# Assay in all cases: SPOT peptide array binding signal intensity (averaged, normalized) (arbitrary units (background-subtracted, floor 0; scale differs between SH3 domains)); higher = stronger binding of the SH3 domain to the peptide
# AgAbp1 = biological target: AgAbp1
# Experimental: (§1)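 GST-tagged SH3 domains from S. cerevisiae (Sc), A. gossypii (Ag), C. albicans (Ca) and S. pombe (Sp) were incubated at 10 ug/ml overnight at 4 C on cellulose SPOT membranes carrying 292 synthetic 15-mer peptides mined from the S. cerevisiae proteome (cysteines replaced by serines). Binding was detected with anti-GST antibody, HRP secondary and chemiluminescence, quantified with Genespotter, and reported as normalized spot intensities averaged over biological replicates.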
# AgBbc1 = biological target: AgBbc1
# Experimental: as §1
# AgBem1-D1 = biological target: AgBem1-D1
# Experimental: as §1
# AgBzz1-D1 = biological target: AgBzz1-D1
# Experimental: as §1
# AgBzz1-D2 = biological target: AgBzz1-D2
# Experimental: as §1
# AgCyk3 = biological target: AgCyk3
# Experimental: as §1
# AgFus1 = biological target: AgFus1
# Experimental: as §1
# AgHof1 = biological target: AgHof1
# Experimental: as §1
# AgHse1 = biological target: AgHse1
# Experimental: as §1
# AgLsb1 = biological target: AgLsb1
# Experimental: as §1
# AgLsb4 = biological target: AgLsb4
# Experimental: as §1
# AgMyo5 = biological target: AgMyo5
# Experimental: as §1
# AgNbp2 = biological target: AgNbp2
# Experimental: as §1
# AgRvs167 = biological target: AgRvs167
# Experimental: as §1
# AgSho1 = biological target: AgSho1
# Experimental: as §1
# AgSla1-D1-D2 = biological target: AgSla1-D1-D2
# Experimental: as §1
# AgSla1-D3 = biological target: AgSla1-D3
# Experimental: as §1
# CaAbp1-D1 = biological target: CaAbp1-D1
# Experimental: as §1
# CaAbp1-D2 = biological target: CaAbp1-D2
# Experimental: as §1
# CaBbc1 = biological target: CaBbc1
# Experimental: as §1
# CaBem1-D1 = biological target: CaBem1-D1
# Experimental: as §1
# CaBzz1-D1 = biological target: CaBzz1-D1
# Experimental: as §1
# CaBzz1-D2 = biological target: CaBzz1-D2
# Experimental: as §1
# CaCyk3 = biological target: CaCyk3
# Experimental: as §1
# CaFus1 = biological target: CaFus1
# Experimental: as §1
# CaHof1 = biological target: CaHof1
# Experimental: as §1
# CaHse1 = biological target: CaHse1
# Experimental: as §1
# CaLsb1 = biological target: CaLsb1
# Experimental: as §1
# CaLsb4 = biological target: CaLsb4
# Experimental: as §1
# CaMyo5 = biological target: CaMyo5
# Experimental: as §1
# CaNbp2 = biological target: CaNbp2
# Experimental: as §1
# CaRvs167 = biological target: CaRvs167
# Experimental: as §1
# CaRvs167-3 = biological target: CaRvs167-3
# Experimental: as §1
# CaSho1 = biological target: CaSho1
# Experimental: as §1
# CaSla1-D1-D2 = biological target: CaSla1-D1-D2
# Experimental: as §1
# CaSla1-D3 = biological target: CaSla1-D3
# Experimental: as §1
# ScAbp1 = biological target: ScAbp1
# Experimental: as §1
# ScBbc1 = biological target: ScBbc1
# Experimental: as §1
# ScBem1-D1 = biological target: ScBem1-D1
# Experimental: as §1
# ScBzz1-D1 = biological target: ScBzz1-D1
# Experimental: as §1
# ScBzz1-D2 = biological target: ScBzz1-D2
# Experimental: as §1
# ScCyk3 = biological target: ScCyk3
# Experimental: as §1
# ScFus1 = biological target: ScFus1
# Experimental: as §1
# ScHof1 = biological target: ScHof1
# Experimental: as §1
# ScHse1 = biological target: ScHse1
# Experimental: as §1
# ScLsb1 = biological target: ScLsb1
# Experimental: as §1
# ScLsb2 = biological target: ScLsb2
# Experimental: as §1
# ScLsb3 = biological target: ScLsb3
# Experimental: as §1
# ScLsb4 = biological target: ScLsb4
# Experimental: as §1
# ScMyo3 = biological target: ScMyo3
# Experimental: as §1
# ScMyo5 = biological target: ScMyo5
# Experimental: as §1
# ScNbp2 = biological target: ScNbp2
# Experimental: as §1
# ScPex13 = biological target: ScPex13
# Experimental: as §1
# ScRvs167 = biological target: ScRvs167
# Experimental: as §1
# ScSho1 = biological target: ScSho1
# Experimental: as §1
# ScSla1-D1-D2 = biological target: ScSla1-D1-D2
# Experimental: as §1
# ScSla1-D3 = biological target: ScSla1-D3
# Experimental: as §1
# SpAbp1-D1 = biological target: SpAbp1-D1
# Experimental: as §1
# SpBbc1 = biological target: SpBbc1
# Experimental: as §1
# SpBzz1-D1 = biological target: SpBzz1-D1
# Experimental: as §1
# SpBzz1-D2 = biological target: SpBzz1-D2
# Experimental: as §1
# SpCyk3 = biological target: SpCyk3
# Experimental: as §1
# SpHof1 = biological target: SpHof1
# Experimental: as §1
# SpHof1-2 = biological target: SpHof1-2
# Experimental: as §1
# SpHof1-3 = biological target: SpHof1-3
# Experimental: as §1
# SpHse1 = biological target: SpHse1
# Experimental: as §1
# SpLsb1 = biological target: SpLsb1
# Experimental: as §1
# SpLsb4 = biological target: SpLsb4
# Experimental: as §1
# SpMyo1 = biological target: SpMyo1
# Experimental: as §1
# SpNbp2 = biological target: SpNbp2
# Experimental: as §1
# SpPex13 = biological target: SpPex13
# Experimental: as §1
# SpRvs167 = biological target: SpRvs167
# Experimental: as §1
# SpSla1-D1-D2 = biological target: SpSla1-D1-D2
# Experimental: as §1
# SpSla1-D3 = biological target: SpSla1-D3
# Experimental: as §1
binder,measurement,setting,value
NILKRRPLKLEAPSK,SPOT peptide array binding signal intensity,AgAbp1,27.5
same,SPOT peptide array binding signal intensity,AgBbc1,0.25
same,SPOT peptide array binding signal intensity,AgBem1-D1,65
same,SPOT peptide array binding signal intensity,AgBzz1-D1,14
same,SPOT peptide array binding signal intensity,AgBzz1-D2,8
same,SPOT peptide array binding signal intensity,AgCyk3,≤ 0
same,SPOT peptide array binding signal intensity,AgFus1,77
same,SPOT peptide array binding signal intensity,AgHof1,1.25
same,SPOT peptide array binding signal intensity,AgHse1,1740
same,SPOT peptide array binding signal intensity,AgLsb1,0.5
same,SPOT peptide array binding signal intensity,AgLsb4,41
same,SPOT peptide array binding signal intensity,AgMyo5,≤ 0
same,SPOT peptide array binding signal intensity,AgNbp2,32
same,SPOT peptide array binding signal intensity,AgRvs167,4.5
same,SPOT peptide array binding signal intensity,AgSho1,≤ 0
same,SPOT peptide array binding signal intensity,AgSla1-D1-D2,7
same,SPOT peptide array binding signal intensity,AgSla1-D3,≤ 0
same,SPOT peptide array binding signal intensity,CaAbp1-D1,478
same,SPOT peptide array binding signal intensity,CaAbp1-D2,96
same,SPOT peptide array binding signal intensity,CaBbc1,1.25
same,SPOT peptide array binding signal intensity,CaBem1-D1,≤ 0
same,SPOT peptide array binding signal intensity,CaBzz1-D1,≤ 0
same,SPOT peptide array binding signal intensity,CaBzz1-D2,14
same,SPOT peptide array binding signal intensity,CaCyk3,8
same,SPOT peptide array binding signal intensity,CaFus1,534
same,SPOT peptide array binding signal intensity,CaHof1,0.25
same,SPOT peptide array binding signal intensity,CaHse1,27.5
same,SPOT peptide array binding signal intensity,CaLsb1,≤ 0
same,SPOT peptide array binding signal intensity,CaLsb4,≤ 0
same,SPOT peptide array binding signal intensity,CaMyo5,1.5
same,SPOT peptide array binding signal intensity,CaNbp2,284
same,SPOT peptide array binding signal intensity,CaRvs167,31.7
same,SPOT peptide array binding signal intensity,CaRvs167-3,24
same,SPOT peptide array binding signal intensity,CaSho1,93.5
same,SPOT peptide array binding signal intensity,CaSla1-D1-D2,10.5
same,SPOT peptide array binding signal intensity,CaSla1-D3,≤ 0
same,SPOT peptide array binding signal intensity,ScAbp1,296
same,SPOT peptide array binding signal intensity,ScBbc1,≤ 0
same,SPOT peptide array binding signal intensity,ScBem1-D1,10
same,SPOT peptide array binding signal intensity,ScBzz1-D1,12
same,SPOT peptide array binding signal intensity,ScBzz1-D2,≤ 0
same,SPOT peptide array binding signal intensity,ScCyk3,33
same,SPOT peptide array binding signal intensity,ScFus1,149
same,SPOT peptide array binding signal intensity,ScHof1,≤ 0
same,SPOT peptide array binding signal intensity,ScHse1,2660
same,SPOT peptide array binding signal intensity,ScLsb1,2.5
same,SPOT peptide array binding signal intensity,ScLsb2,1
same,SPOT peptide array binding signal intensity,ScLsb3,76
same,SPOT peptide array binding signal intensity,ScLsb4,2
same,SPOT peptide array binding signal intensity,ScMyo3,0.25
same,SPOT peptide array binding signal intensity,ScMyo5,≤ 0
same,SPOT peptide array binding signal intensity,ScNbp2,46
same,SPOT peptide array binding signal intensity,ScPex13,≤ 0
same,SPOT peptide array binding signal intensity,ScRvs167,2.5
same,SPOT peptide array binding signal intensity,ScSho1,368
same,SPOT peptide array binding signal intensity,ScSla1-D1-D2,39
same,SPOT peptide array binding signal intensity,ScSla1-D3,≤ 0
same,SPOT peptide array binding signal intensity,SpAbp1-D1,64.5
same,SPOT peptide array binding signal intensity,SpBbc1,0.75
same,SPOT peptide array binding signal intensity,SpBzz1-D1,64
same,SPOT peptide array binding signal intensity,SpBzz1-D2,≤ 0
same,SPOT peptide array binding signal intensity,SpCyk3,≤ 0
same,SPOT peptide array binding signal intensity,SpHof1,48.8
same,SPOT peptide array binding signal intensity,SpHof1-2,≤ 0
same,SPOT peptide array binding signal intensity,SpHof1-3,699
same,SPOT peptide array binding signal intensity,SpHse1,1400
same,SPOT peptide array binding signal intensity,SpLsb1,1
same,SPOT peptide array binding signal intensity,SpLsb4,3.5
same,SPOT peptide array binding signal intensity,SpMyo1,≤ 0
same,SPOT peptide array binding signal intensity,SpNbp2,58
same,SPOT peptide array binding signal intensity,SpPex13,≤ 0
same,SPOT peptide array binding signal intensity,SpRvs167,1.33
same,SPOT peptide array binding signal intensity,SpSla1-D1-D2,2
same,SPOT peptide array binding signal intensity,SpSla1-D3,≤ 0
